Bioassay records: PubChem BioAssay, National Center for Advancing Translational Sciences (NCATS)
SARS PLpro yeast = SARS-CoV PLP inhibition in yeast; S. cerevisiae expressing SARS-CoV PLpro, growth rescue; hit rate 0.19% among 330,000; Potency, µM (highest dose often 32.9 µM), hits mostly activators; AID 485353; calls by dose curve; also: nearly all actives have a fitted effect of over 55% in size
RE007 growth inh = less growth of the S. pombe RE007 Vpr strain | S. pombe RE007 Vpr strain, BacTiter-Glo ATP luminescence, 24 h | Potency, µM (series often up to 92.2 µM), hits mostly inhibitors | AID 651644 | hit rate 0.21% among 360,000; active = well fitted falling curve with a large enough effect; inconclusive = small, poorly fitted or top-dose-only effect; inactive = no such curve, though single readings can be large or run the other way; also: nearly all actives have a fitted effect of over 50% in size
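Fission yeast RE007 carrying one integrated HIV-1 vpr copy, seeded at OD 0.01 in PMG+AL medium with 23 nL pinned compound. Grown 24 h at 30 degrees; viability read by BacTiter-Glo luminescence after 5 min.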
LmPK inh = inhibitors of Leishmania mexicana pyruvate kinase | Q27686 | Potency, µM (titrated, usually from 57.5 µM), most hits filed as inhibitors | hit rate 0.37% among 290,000 | purified LmPK, Kinase-Glo ATP luminescence, 1 h
Target sequence (Q27686 whole entry, looked up): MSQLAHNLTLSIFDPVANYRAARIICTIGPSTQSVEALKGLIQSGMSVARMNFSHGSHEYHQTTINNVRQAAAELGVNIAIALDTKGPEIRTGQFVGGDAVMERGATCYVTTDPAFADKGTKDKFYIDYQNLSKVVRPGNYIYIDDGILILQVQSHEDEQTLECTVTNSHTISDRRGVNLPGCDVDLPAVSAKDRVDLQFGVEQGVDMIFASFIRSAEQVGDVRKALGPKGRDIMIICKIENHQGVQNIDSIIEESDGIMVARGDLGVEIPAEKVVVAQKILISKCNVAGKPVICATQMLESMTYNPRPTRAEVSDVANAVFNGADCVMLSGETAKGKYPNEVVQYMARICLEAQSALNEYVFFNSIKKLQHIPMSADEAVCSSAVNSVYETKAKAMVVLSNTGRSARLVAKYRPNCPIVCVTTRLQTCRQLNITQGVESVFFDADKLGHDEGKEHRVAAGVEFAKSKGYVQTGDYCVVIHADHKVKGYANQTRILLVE
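ATP generated from ADP (0.1 mM) and PEP (0.5 mM) by 0.1 nM LmPK over 1 h at room temperature (pH 7.2 imidazole buffer) was detected by coupled luciferase luminescence. Values were normalized to uninhibited and no-enzyme wells.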
TbPYK inhibitor = blocks Trypanosoma brucei pyruvate kinase. TbPYK enzyme, Kinase-Glo Plus ATP luminescence, 45 min. Potency, µM (highest dose often 76.8 µM), usual class: inhibitors. hit rate 0.12% among 410,000; also: nearly all actives have a fitted effect of over 50% in size
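Activity of T. brucei pyruvate kinase was followed by Kinase-Glo Plus luminescence after the enzyme reacted 45 min at room temperature with 130 uM ADP (final) and substrate. Test compounds were added before ADP at multiple concentrations.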
Giardia FBPA inh = blocks Giardia fructose-bisphosphate aldolase activity; Potency, µM (series often up to 59.6 µM), usual class: inhibitors; hit rate 0.71% among 290,000; A8B2U2; purified Giardia FBPA; also: nearly all actives have a fitted effect of over 55% in size
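Giardia FBPA (40 nM reagent) was preincubated 10 min at RT with compound (up to 57.5 uM final), then substrate plus GAPDH/TPI/NAD/arsenate coupling system with diaphorase/resazurin was added; resorufin fluorescence (525/598 nm) was read after 20 min.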
Numbers stand for hits; i = inactive; ? = inconclusive; nt = not tested or not shown; [ ] = remark or other dose. Sampled rows, rich in hits. Any-hit rate of the full collection: about 1.1%. Unless noted, calls follow the shape of the dose curve; as a rule, active = well fitted curve in the direction sought with a large enough effect; inconclusive = small, poorly fitted or top-dose-only effect, or another doubt; inactive = no such curve, though single readings can be large; an effect the other way counts as inactive or inconclusive.

SMILES	SARS PLpro yeast	RE007 growth inh	LmPK inh	TbPYK inhibitor	Giardia FBPA inh
Cc1ccccc1N=Nc1c(O)[nH]c2ccccc12	nt	i	nt	i	nt
N#CC(=C(O)COC(=O)Cc1c[nH]c2ccccc12)c1nc2ccccc2[nH]1	nt	i	nt	i	nt
CCCCn1c(CCn2nc(C)c(Br)c2C)n[nH]c1=S	i	i	18µM	?	i
COc1ccccc1N1CSC2=C(C#N)C(c3ccc(SC)cc3)CC(=O)N2C1 (stereo unspecified)	i	i	i	18µM	5.6µM
COc1ccc(-c2c3c([nH]c(=S)c2C#N)CCC3)cc1	i	i	i	13µM	?
O=C(Nc1ccccc1)c1ccc(CSc2ccccn2)cc1	i	?	13µM	?	i
COc1cc(/C=N/Nc2nncn2N)ccc1OCc1c(C)no[n+]1[O-]	i	i	i	i	5µM
CC(=O)C1=C(C)OC(N)=C(C#N)C1c1cccc2ccccc12 (stereo unspecified)	i	i	i	i	20µM
CCc1ccc(S(=O)(=O)/N=C2\C=C(Nc3ccc(O)cc3)C(=O)c3ccccc32)cc1	i	i	i	?	1.4µM
CC(=O)Nc1ccc(C(=O)Nc2nc(-c3ccccn3)cs2)cc1	i	?	i	i	?
Cc1ccsc1C(=O)OCc1csc(-c2ccccc2)n1	i	i	16µM	i	i
c1ccc(-c2noc(C3CCCCC3)n2)nc1	i	35µM	?	i	i
O=C(N=c1nc2ccccn2s1)c1ccccc1	i	i	3.5µM	?	i
CCOc1ccc(C(=O)c2cn(CC(=O)Nc3cc(OC)cc(OC)c3)c3ccc(F)cc3c2=O)cc1	nt	nt	nt	i	nt
COc1cccc(-n2cc(C(=O)OCc3ccc(Cl)cc3)c3ccccc3c2=O)c1	nt	nt	nt	i	nt
COc1ccc(/C=C2\SC(N)=NC2=O)cc1Br	i	i	i	i	i
COc1cc(C2CC(=O)N3CN(c4ccccc4C)CSC3=C2C#N)cc(OC)c1OC (stereo unspecified)	?	nt	i	nt	4.5µM
CCc1ccc(S(=O)(=O)/N=C2\C=CC(=O)c3ccccc32)cc1	i	nt	i	nt	7.1µM
O=C(O)c1ccc(N=Nc2c(O)[nH]c3ccccc23)cc1	i	?	14µM	i	i
c1ccc(-c2noc(-c3ccncc3)n2)nc1	i	?	13µM	?	i
COc1cccc(F)c1C(C[N+](=O)[O-])c1c(N)n(C)c(=O)n(C)c1=O (stereo unspecified)	i	16µM	i	i	i
C=CCn1c(CSc2nc3ccccc3s2)n[nH]c1=S	i	i	?	4.5µM	i
COC(=O)c1ccc2c(c1O)C(=O)c1ccccc1C2=O	i	4.5µM	i	i	?
O=C(CS(=O)c1ccc(C(F)(F)F)cc1[N+](=O)[O-])Oc1ccccc1 (stereo unspecified)	i	45µM	i	i	?
Cc1ccsc1CN(C(=O)COc1ccccc1Cl)C1CCS(=O)(=O)C1 (stereo unspecified)	nt	nt	nt	i	nt
SMILES	SARS PLpro yeast	RE007 growth inh	LmPK inh	TbPYK inhibitor	Giardia FBPA inh
CCc1nnc(NC(=O)c2ccc(S(=O)(=O)N(C)c3ccccc3)cc2)o1	i	i	i[11.5 µM]	i	?
O=C(O)CC/C=C\C[C@@H]1CO[C@H](c2ccccc2Cl)O[C@@H]1c1ccccc1O	nt	nt	nt	nt	i
CCc1nn2cc(-c3ccccc3)nc2s1	i	?	11µM	?	i
Cc1nonc1C(=O)N/N=C/c1cccc(O)c1	i	i	14µM	i	i
O=C(NCc1n[nH]c(=S)n1-c1ccccc1)c1ccco1	i	i	i	?	i
O=S(=O)(N=C1C=CC(=NS(=O)(=O)c2ccccc2)c2ccccc21)c1ccccc1	nt	i	nt	i	nt
Nc1nc(=S)c2ncn(C3CCCCC3)c2[nH]1	nt	i	nt	?	nt
N#Cc1c(-c2cccnc2)c2c([nH]c1=S)CCCC2	i	i	i	?	i
CCCn1c(=O)[nH]c2nc(-c3ccc(S(=O)(=O)O)cc3)[nH]c2c1=O	nt	nt	nt	nt	i
O=C(O)c1cccc(COc2ccc3c(c2)CCC3)c1	i	i	?	i	?
COc1ccc(N2C(N)=C(C#N)C(c3cccnc3)C3=C2CC(C)(C)CC3=O)cc1 (stereo unspecified)	i	i	i	i	i
COc1cccc(C2CC(=O)N3CN(c4cccc(Cl)c4C)CSC3=C2C#N)c1OC (stereo unspecified)	i	i	i	?	?
Cn1nc(C(=O)Nc2nc(-c3ccccn3)cs2)c2ccccc2c1=O	i	i	nt	i	nt
Cc1nn(C)c(=O)n1-c1ccc(OCc2ccccc2)cc1	i	i	14µM	i	i
c1ccc(-c2noc(-c3ccc4c(c3)OCO4)n2)nc1	i	?	3.2µM	11µM	i
CN(C)C(=O)c1ccc(N=Nc2c(O)c3ccccc3[nH]c2=O)cc1	nt	18µM	nt	i	nt
CCCCCCCCN1C(=O)[C@H](CC(=O)N2CCCC2)C[C@@]2(C(=O)OC)CC(C)(C)CC=C12	nt	i	nt	nt	nt
CC[C@H](C)[C@H](NC(=O)[C@H](CO)NC(=O)[C@H](CC(N)=O)NC(=O)[C@H](CC(C)C)NC(=O)[C@H](Cc1ccc(O)cc1)NC(=O)[C@H](CCCCN)NC(=O)[C@H](CCCCN)NC(=O)[C@@H](NC(=O)[C@H](C)NC(=O)[C@H](CCSC)NC(=O)[C@H](CCC(N)=O)NC(=O)[C@H](CCCCN)NC(=O)[C@H](CCCNC(=N)N)NC(=O)[C@H](CC(C)C)NC(=O)[C@H](CCCNC(=N)N)NC(=O)[C@@H](NC(=O)[C@H](Cc1ccc(O)cc1)NC(=O)[C@H](CC(N)=O)NC(=O)[C@H](CC(=O)O)NC(=O)[C@@H](NC(=O)[C@H](Cc1ccccc1)NC(=O)[C@@H](NC(=O)[C@H](C)NC(=O)[C@H](CC(=O)O)NC(=O)[C@H](CO)NC(=O)[C@@H](N)Cc1c[nH]cn1)C(C)C)[C@@H](C)O)[C@@H](C)O)C(C)C)C(=O)N[C@@H](CC(C)C)C(=O)N[C@@H](CC(N)=O)C(=O)O	nt	nt	nt	i	nt
Oc1cc2c(cc1O)[C@H]1c3ccccc3CN[C@@H]1CC2	i	nt	4.5µM	nt	i
CC(C)(C)c1ccc(C(=O)Nc2nnc(C3=COCCO3)o2)cc1	i	i	i	i	nt
O=C(N/N=C\c1ccc2c(c1)OCO2)c1ccco1	i	i	14µM	i	i
CCCCCCCCC[n+]1cccc2c3ccccc3ccc21	i	i	i	i	i
Nc1ccc(N2CCOCC2)c2nonc12	i	i	i	i	2.8µM
Cc1ccc2c(c1)[C@]13CCCC[C@@H]1[C@@H](C2)N(C)CC3	nt	nt	nt	i	nt
CC[C@H](OC(C)=O)C(C[C@H](C)NC)(c1ccccc1)c1ccccc1	nt	nt	nt	i	nt
SMILES	SARS PLpro yeast	RE007 growth inh	LmPK inh	TbPYK inhibitor	Giardia FBPA inh
Cn1cccc1C(=O)OCc1csc(-c2ccccc2)n1	i	i	14µM	i	i
CCc1ccc(S(=O)(=O)/N=C2\C=C(Nc3cccc(C(=O)O)c3)C(=O)c3ccccc32)cc1	i	i	i	i	nt
COc1cccc(-c2nc(-c3ccccn3)no2)c1	?	?	13µM	?	nt
C=CCn1c(CSc2ccc(C)cc2)n[nH]c1=S	i	i	i	4µM	?
Cc1ccc(S(=O)(=O)/N=C2\C=C(NS(=O)(=O)c3ccccc3)C(=O)c3ccccc32)cc1	nt	i	nt	?	nt
Cc1ccc2ccc(C(Nc3ccccn3)c3ccccc3)c(O)c2n1 (stereo unspecified)	11µM	i	i	i	i
COc1ccc(OCc2cccc(C(=O)O)c2)cc1	i	i	16µM	i	i
NCCc1cc(O)c(O)cc1O	nt	i[18.4 µM]	nt	?	5.6µM
O=C(CCN1CCN(C(=O)c2ccccc2)CC1)c1ccc(Br)cc1	i	28µM	i	i	i
